Columns and labels:
Assay type in all cases: functional
[1] = system: Plasmodium falciparum; experiment: GSK_TCMDC: Inhibition of Plasmodium falciparum 3D7 in whole red blood cells, using parasite LDH activity as an index of growth. Test compounds present at 2uM
[2] = system: Plasmodium falciparum; experiment: GSK_TCMDC: Inhibition of Plasmodium falciparum Dd2 in whole red blood cells, using parasite LDH activity as an index of growth. Test compounds present at 2uM
[3] = system: HepG2; experiment: GSK_TCMDC: Percent inhibition of human HepG2 cell line. Test compounds present at 10uM.

Work on `OC(CN1CCN(Cc2ccccc2)CC1)Cn1c(-c2ccccc2)c(-c2ccccc2)c2ccccc21` (stereo unspecified) yielded an Inhibition [1] of 98%, an Inhibition [2] of 97% and an Inhibition [3] of 0%.
`O=C(Nc1ccc(Cl)cc1)c1cccc(S(=O)(=O)NC2CCN(CC3CCCCC3)C2)c1.O=C(O)C(F)(F)F` (stereo unspecified) gave an Inhibition [1] of 90%, an Inhibition [2] of 41% and an Inhibition [3] of 80%.
In the case of `Fc1cccc(COc2ccc(Nc3ncnc4sc(C#Cc5ncc[nH]5)cc34)cc2Cl)c1`, the Inhibition [1] is reported as 100%, the Inhibition [2] is reported as 95% and the Inhibition [3] is reported as 55%.
For `COc1ccc(CNC(=O)c2cc3c(=O)n4ccccc4nc3n(CCc3ccccc3)c2=N)cc1`, the Inhibition [1] was 99%, the Inhibition [2] was 22% and the Inhibition [3] was 26%.
Work on `Cc1cc(CN2CC[C@H](NC(=O)c3ccc(Cl)c(Cl)c3)C2)ccc1OCCCN(C)C.O=C(O)C(F)(F)F` yielded an Inhibition [1] of 99%, an Inhibition [2] of 35% and an Inhibition [3] of 41%.
Work on `O=S(=O)(c1cc(Cl)ccc1Cl)N1CCCCC(c2ccc(C(F)(F)F)cc2)=N1` yielded an Inhibition [1] of 87%, an Inhibition [2] of 68% and an Inhibition [3] of 15%.
Work on `COc1ccccc1C(C)NCC(=O)Nc1ccccc1Sc1ccccc1` (stereo unspecified) yielded an Inhibition [1] of 89%, an Inhibition [2] of 7% and an Inhibition [3] of 0%.
`Cc1cc2c(/C=C/C(=O)NC3CCC(CCN4CCc5ccc(C#N)cc5CC4)CC3)cccc2[nH]1.Cl` (stereo unspecified) showed an Inhibition [1] of 95%, an Inhibition [2] of 39% and an Inhibition [3] of 16%.
In the case of `CC(C)CCN1CCC(Oc2ccc(NC(=O)c3ccc(F)cc3)cc2Cl)CC1.O=C(O)C(F)(F)F`, the Inhibition [1] is reported as 98%, the Inhibition [2] is reported as 88% and the Inhibition [3] is reported as 33%.
`O=C(NCc1cccc(C(F)(F)F)c1)c1ccc(CNC(=O)c2ccc(O)c(-c3ccc(Cl)c(Cl)c3)c2)cc1` gave an Inhibition [1] of 92%, an Inhibition [2] of 15% and an Inhibition [3] of 7%.
For `CCOC(=O)C1=C(C)NC(Cn2ccnc2)=C(C(=O)OCC)C1c1ccc(C(C)(C)C)cc1.Cl` (stereo unspecified), the Inhibition [1] was 100%, the Inhibition [2] was 33% and the Inhibition [3] was 8%.
`CC(=O)Nc1ccc(Nc2ncc([N+](=O)[O-])c(Nc3ccccc3C(N)=O)n2)cc1.Cl` showed an Inhibition [1] of 98%, an Inhibition [2] of 97% and an Inhibition [3] of 42%.
`COc1ccc(-n2c(=O)c3c(n4c(SC(C)C)nnc24)-c2ccccc2CC32CCCCC2)cc1` gave an Inhibition [1] of 99%, an Inhibition [2] of 15% and an Inhibition [3] of 0%.
Compound `CC[C@H]1CN2CCc3cc(OC)c(OC)cc3[C@@H]2C[C@@H]1C[C@H]1NCCc2cc(OC)c(OC)cc21` [EMETINE] has an Inhibition [1] of 100%, an Inhibition [2] of 99% and an Inhibition [3] of 43%.
`O=C(N[C@@H](Cc1ccccc1)[C@H](O)CNCCC(F)(F)F)c1cccc(OCC2CC2)c1` showed an Inhibition [1] of 98%, an Inhibition [2] of 95% and an Inhibition [3] of 0%.
Work on `Cc1ccc(Cc2cnc(CN3CCCCC3)c(O)c2)cc1.Cl` yielded an Inhibition [1] of 93%, an Inhibition [2] of 75% and an Inhibition [3] of 4%.
For `COc1cc(Cc2cnc(N)nc2N)cc(OC)c1OCCCCC(=O)O.Cl`, the Inhibition [1] was 88%, the Inhibition [2] was 0% and the Inhibition [3] was 0%.
For `CC(O)C1CCCCN1C(=O)c1cccc(-c2cccc(-c3nc4cc(C(F)(F)F)ccc4[nH]3)c2)c1` (stereo unspecified), the Inhibition [1] was 100%, the Inhibition [2] was 100% and the Inhibition [3] was 32%.
Compound `CN1CCN(Cc2nc(-c3ccc4c(Nc5ccc(Oc6ccccc6)cc5)ccnc4c3)cs2)CC1` has an Inhibition [1] of 100%, an Inhibition [2] of 99% and an Inhibition [3] of 15%.
In the case of `Cc1ccc(Cn2c(N3CCC(C(=O)NCc4ccccn4)CC3)nc3ccccc32)cc1`, the Inhibition [1] is reported as 100%, the Inhibition [2] is reported as 99% and the Inhibition [3] is reported as 0%.
`CN1CCN(CCCN(Cc2ccc(-c3cccc(CNC4CCCC4)c3)cc2)C(=O)/C=C/c2ccccc2)CC1.O=C(O)C(F)(F)F` showed an Inhibition [1] of 100%, an Inhibition [2] of 87% and an Inhibition [3] of 36%.
For `O=C(Nc1cccnc1)c1cc(-c2cc(Cl)ccc2O)n[nH]1`, the Inhibition [1] was 98%, the Inhibition [2] was 85% and the Inhibition [3] was 7%.
With `Cc1cc(N[C@@H](Cc2ccccc2)C(=O)NCCc2ccccc2)nc(NCCOc2ccccc2)n1.O=C(O)C(F)(F)F` the Inhibition [1] was 95%, the Inhibition [2] was 14% and the Inhibition [3] was 10%.
`CC(C)COc1ccc2ccccc2c1CNCCCCCCNCc1c(OCC(C)C)ccc2ccccc12.CS(=O)(=O)O` showed an Inhibition [1] of 90%, an Inhibition [2] of 95% and an Inhibition [3] of 99%.
`COc1cccc(CN2CCCC(OC(c3ccccc3)c3ccccc3)C2)c1O.O=C(O)C(F)(F)F` (stereo unspecified) was tested, and the Inhibition [1] was 90%, the Inhibition [2] was 73% and the Inhibition [3] was 19%.
With `Cc1cccc2nc(-c3ccc(-c4cccc(CNCc5ccccc5)c4)s3)[nH]c12.O=C(O)C(F)(F)F` the Inhibition [1] was 99%, the Inhibition [2] was 50% and the Inhibition [3] was 3%.
`COC(=O)c1ccc(CN2CCC(N(Cc3cccc(Oc4ccccc4)c3)S(=O)(=O)c3ccc(NC(C)=O)cc3)CC2)cc1` showed an Inhibition [1] of 82%, an Inhibition [2] of 86% and an Inhibition [3] of 0%.

Reference: ChEMBL document CHEMBL1157539, “Thousands of chemical starting points for antimalarial lead identification” (Nature, 2010)
